Among the data in the OligoGym collection are sensor-assay potency score (higher = more potent) values, retold here.
Further: reference of the scale not given here.

For this assay, the target named is EIF4EBP2. Kind of assay: pooled miR-30 sensor sort-seq; sequence = guide strand. The note with it: shRNA.
Take TTCTGTCATAAATGATTCGAGT: the sensor-assay potency score (higher = more potent) is -1.23.

With TTCAATTAAGGTGCCAGGGCTA, the sensor-assay potency score (higher = more potent) was -0.657.

With TACTTCTACTTTGGAGTCTTCA, the sensor-assay potency score (higher = more potent) is -0.613.

For the sequence TACTTTGGAGTCTTCAATTAAG, the sensor-assay potency score (higher = more potent) is -1.27.

Take AATAGTCATGAGGTAGCTGCGC: the sensor-assay potency score (higher = more potent) was -0.823.

TTCTACTTTGGAGTCTTCAATT: the sensor-assay potency score (higher = more potent) was -1.52.

As to TCGCTGATGGCCACGGTGCGGG, the sensor-assay potency score (higher = more potent) was -1.63.

For TTGGAGTCTTCAATTAAGGTGC, the sensor-assay potency score (higher = more potent) was -0.116.

Turning to TCCAACAGAAACTTTCTGTCAT, the sensor-assay potency score (higher = more potent) was -0.136.

For the sequence TAGTCATGAGGTAGCTGCGCGG, the sensor-assay potency score (higher = more potent) was -1.17.

In the case of TTTCTGTCATAAATGATTCGAG, the sensor-assay potency score (higher = more potent) is -0.301.

Regarding TGTTCAAATTGTTTACTTCTAC, the sensor-assay potency score (higher = more potent) is -0.311.

Turning to ATAGTCATGAGGTAGCTGCGCG, the sensor-assay potency score (higher = more potent) was -0.462.

Sequence AATTGTTTACTTCTACTTTGGA showed a sensor-assay potency score (higher = more potent) of 0.534.

TGATTCGAGTTCCTCCCGGTGT: the sensor-assay potency score (higher = more potent) was -0.789.

TTGTTCAAGTTGTTCAAATTGT: the sensor-assay potency score (higher = more potent) was -0.233.

As for TGGTGCAATAGTCATGAGGTAG, the sensor-assay potency score (higher = more potent) is -1.72.

TTGTTCAAATTGTTTACTTCTA: the sensor-assay potency score (higher = more potent) was -0.655.

For ATGTTTCCTGTCGTGATTGTTC, the sensor-assay potency score (higher = more potent) was -0.959.

The sequence TAAATGATTCGAGTTCCTCCCG returned a sensor-assay potency score (higher = more potent) of 0.0359.

As to AAACTTTCTGTCATAAATGATT, the sensor-assay potency score (higher = more potent) is -1.63.

AAATGATTCGAGTTCCTCCCGG: the sensor-assay potency score (higher = more potent) is -0.69.

As for TCAAATTGTTTACTTCTACTTT, the sensor-assay potency score (higher = more potent) was -0.42.

With AATGATTCGAGTTCCTCCCGGT, the sensor-assay potency score (higher = more potent) worked out at 0.498.
